In PubChem BioAssay (NCATS):
The source made the active and inactive calls. Cut-off read from the data, not from the text of the source: active = potency below about 10 µM; inactive = the rest.

Molecular target: Lysosomal acid glucosylceramidase (Homo sapiens) (UniProt P04062)
Assay: Glucocerebrosidase-p2 (AID 348)
Details: purified GBA, blue fluorogenic substrate, 40 min
Procedure, shortened: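 Normal human glucocerebrosidase (0.2 nM) with blue fluorogenic substrate (80 uM final) in citrate/phosphate pH 5.9 with 10mM sodium taurocholate, 0.01% tween-20; 40 min RT, NaOH/glycine stop; fluorescence Ex 365/Em 440; AC50 from a titration from 0.6 nM upwards.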
Potency is the fitted concentration of half-maximal effect.

Chain of Lysosomal acid glucosylceramidase (Homo sapiens) (P04062 whole entry, looked up): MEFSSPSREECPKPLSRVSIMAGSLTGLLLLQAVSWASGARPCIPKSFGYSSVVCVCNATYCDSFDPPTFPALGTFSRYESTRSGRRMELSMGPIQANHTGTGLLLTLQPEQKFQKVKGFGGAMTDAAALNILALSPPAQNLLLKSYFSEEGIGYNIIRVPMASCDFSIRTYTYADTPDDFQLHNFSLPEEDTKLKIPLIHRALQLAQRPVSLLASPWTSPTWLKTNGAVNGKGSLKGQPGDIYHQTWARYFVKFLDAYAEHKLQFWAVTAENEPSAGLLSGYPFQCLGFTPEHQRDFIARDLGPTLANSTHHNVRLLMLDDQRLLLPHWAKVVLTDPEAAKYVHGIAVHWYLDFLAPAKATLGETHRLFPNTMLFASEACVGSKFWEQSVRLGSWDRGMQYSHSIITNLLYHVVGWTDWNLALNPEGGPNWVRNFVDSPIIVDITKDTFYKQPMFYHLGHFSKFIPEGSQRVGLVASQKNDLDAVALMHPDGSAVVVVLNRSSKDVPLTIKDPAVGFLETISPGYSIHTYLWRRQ

Structure (SMILES) | Potency
c1cc(-c2sc(-c3ccncc3)c(-c3ccncc3)c2-c2ccncc2)ccn1 | > 11.4 µM (inactive)
O=C(O)CCc1nc(-c2ccccc2)c(-c2ccccc2)o1 | > 11.4 µM (inactive)
